Compounds with a hit are over-represented: about 4.4% of the library has one in this group of screens.
TRHR PAM: qHTS for Small Molecule Agonists and Allosteric Enhancers of Human TRH Receptor: Primary Screen for Enhancers. hit rate 0.66% among 360,000. TRHR cells, fluo-8 calcium fluorescence, EC20 TRH enhancement. AID 493056, 2011. Thyrotropin-releasing hormone receptor (Homo sapiens), P34981. enhancement, % at 2 µM; in the data active = enhancement above about 30%; note: 0% is about no effect
Target sequence (P34981 whole entry, looked up): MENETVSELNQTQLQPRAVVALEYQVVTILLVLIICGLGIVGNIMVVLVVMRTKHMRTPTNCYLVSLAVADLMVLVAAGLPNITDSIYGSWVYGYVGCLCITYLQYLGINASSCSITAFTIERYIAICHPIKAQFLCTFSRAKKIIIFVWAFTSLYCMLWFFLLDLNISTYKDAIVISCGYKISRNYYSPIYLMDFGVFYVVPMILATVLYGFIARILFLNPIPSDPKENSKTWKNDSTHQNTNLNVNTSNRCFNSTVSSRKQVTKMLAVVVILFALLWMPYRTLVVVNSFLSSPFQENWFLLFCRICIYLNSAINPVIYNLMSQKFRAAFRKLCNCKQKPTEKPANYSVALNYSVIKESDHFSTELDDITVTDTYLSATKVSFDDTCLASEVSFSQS
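TRHR-expressing cells loaded with fluo-8 calcium dye were read kinetically (ex 480/em 530) during compound addition, then stimulated with an EC20 of TRH (10 nM final). Enhancement of the Gq-mediated intracellular calcium response was scored.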
USP1-UAF1 inh: Inhibitors of USP1/UAF1: Primary Screen; Potency, µM (doses to about 57.1 µM), inactives show at the top dose activity change, negative = inhibition, most hits filed as inhibitors; Ubiquitin carboxyl-terminal hydrolase 1 (Homo sapiens), O94782; recombinant USP1/UAF1, Ub-Rhodamine cleavage fluorescence; hit rate 0.23% among 390,000; active = well fitted inhibition curve with a large enough effect; inconclusive = small, poorly fitted or top-dose-only effect; inactive = no such curve, though single readings can be large or run the other way; note: potency is the fitted concentration of half-maximal effect; % is set by controls: 0 for no effect and ±100 for the full control effect; nearly all actives have a fitted effect of over 60% in size
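USP1/UAF1 complex at 1 nM was preincubated with compound for 15 min at room temperature, then Ub-Rho substrate (150nM final) was added. Fluorescence (480/540 nm) was read kinetically, 6 reads every 60 seconds.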
TRHR ag: qHTS for Small Molecule Agonists and Allosteric Enhancers of Human TRH Receptor: Primary Screen for Agonists; Thyrotropin-releasing hormone receptor (Homo sapiens), P34981; TRHR cells, calcium flux fluo-8, FDSS agonist mode; activation, % at 2 µM; hit rate 0.18% among 360,000; AID 493084, 2011; note: 0% is about no effect
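Agonist-mode FDSS calcium read (Ex 480/Em 530, 1 s cycles) in 1536-well TRHR cells with fluo-8 dye, after 10-cycle baseline and 23 nL compound addition; TRH at EC20 (10 nM final) added afterwards for the enhancer phase.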
D1 ag: Allosteric Agonists of the Human D1 Dopamine Receptor: qHTS. D(1A) dopamine receptor (Homo sapiens), P21728. activation, % at 2 µM. HEK293 T-REx D1 cells, calcium flux, agonist mode. hit rate 1% among 360,000; note: 0% is about no effect
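Agonism was scored from calcium flux recorded over 180 s (1 read/s) after pintool compound addition, following a 10-cycle baseline. Cells were inducible force-coupled HEK293 TREx D1, plated overnight at 30 C and loaded with no-wash calcium dye.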
D1 antagonist: Antagonist of Human D 1 Dopamine Receptor: qHTS | D(1A) dopamine receptor (Homo sapiens), P21728 | AID 504652, 2011 | hit rate 3.2% among 360,000 | HEK293 TREx D1 cells, calcium flux, dopamine EC80; hits give low values | activity change, negative = inhibition, % at 10 µM; in the data active = activity change below about -30%; note: % is set by controls: 0 for no effect and ±100 for the full control effect
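Kinetic fluorescence of a calcium dye serves as the read-out. D1-expressing Hek293 Trex cells, induced overnight at 30 C, are exposed to compound for 180 s before an EC80 dopamine addition, then read 180 s further.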
D1 PAM: Potentiators of Human D1 Dopamine Receptor: qHTS; AID 504651, 2011; HEK293 TREx D1 cells, calcium flux, dopamine EC20 potentiation; potentiation, % at 10 µM; hit rate 0.036% among 360,000; D(1A) dopamine receptor (Homo sapiens), P21728; in the data active = potentiation above about 30%; note: 0% is about no effect
Starred values were filed as active, the others as inactive; u = inconclusive; x = not tested or not shown; ! = not active in a repeat. Cut-off read from the data, not from the text of the source, unless noted: active = activation above about 30%; inactive = the rest.

SMILES	TRHR PAM	USP1-UAF1 inh	TRHR ag	D1 ag	D1 antagonist	D1 PAM
Cc1ccc(-n2nc3cc(C)c(NC(=O)COc4ccccc4)cc3n2)cc1	-5	u	1	4	-13	1
CC1(C)OC(=O)C2(Cc3c(F)cccc3N3CCCC32)C(=O)O1 (centres undefined)	0	x	0	2	-22	5
COC(=O)c1ccncc1N	-3	-10%	0	1	x	-7
N=c1ncn(CC(O)CN2CCOCC2)c2nc(N3CCOCC3)[nH]c12 (centres undefined)	-3	-6%	0	5	-58*	-7
Cc1cccc(C)c1NC(=O)NN(C(=O)c1ccccc1)C(C)(C)C	1	-10%	1	5	-1	-5
CC(C)n1cc(/C=C2\NC(=O)N(c3cccc(Cl)c3)C2=O)c2ccccc21	-3	-25%	1	2	-68*	-10
O=C(CSc1nccn1Cc1ccc(Cl)cc1)Nc1ccc2c(c1)OCCO2	-2	-24%	0	1	-31*	1
Cc1ccc(C)c(NC(=O)c2cc(=O)c3cc(C)cc(C)c3o2)c1	1	-12%	0	0	-4	2
O=C(NCCc1nc2ccccc2n1CCOc1ccc(Cl)cc1)C1CCCCC1	-5	x	2	17	-4	-3
COCCCn1c(=O)/c(=C\c2ccccc2OC(F)F)s/c1=C(/C#N)C(N)=O	-3	-9%	1	3	-7	0
Cc1ccc(C(=O)NC2(C(F)(F)F)C(=O)Nc3c2c(=O)[nH]c(=O)n3CCc2ccccc2)cc1 (centres undefined)	-10	-5%	1	0	-40*	-6
CCCCOC(=O)c1ccc(NC(=O)c2cc(=O)c3ccccc3o2)cc1	11	-12%	0	10	-4	-2
Cc1ccc(S(=O)(=O)CCC(=O)c2ccc(O)cc2O)cc1	-1	-9%	0	4	-4	-2
COc1ccc(C2=NNC(c3cccnc3)=Nc3ccccc32)cc1	-16	-6%	-1	1	18	-4
CCC1CCCCN1S(=O)(=O)c1ccc(NC(=O)c2nc(S(C)(=O)=O)ncc2Cl)cc1 (centres undefined)	-6	-21%	0	1	-34*	-11
CCN1CCN(C(=O)NC2CC(=O)N(c3ccc(OC)cc3)C2)CC1 (centres undefined)	10	-13%	0	6	-4	14
N#Cc1nc(-c2ccc(OCc3ccccc3)cc2)oc1N1CCC(C(N)=O)CC1	17	-1%	1	14	-36*	-6
COc1ccc(S(=O)(=O)N2CCN(Cc3ccccc3)CC2)cc1OC	35*	-7%	0	7	-9	-4
O=C(Nc1ccc(F)c(F)c1)C1CCCN(S(=O)(=O)c2cccc3nonc23)C1 (centres undefined)	0	-5%	1	33*!	-13	-9
COc1ccc(C2CCCN2C(=S)Nc2ccc(C)cc2C)cc1OC (centres undefined)	-3	-13%	-1	2	-38*	-3
Cc1ccc(-n2nc(CO)c(C(=O)NCc3ccccn3)n2)cc1	-3	-4%	0	1	1	-1
CC(C)(C)c1ccc(C(=O)NC(=S)Nn2cnnc2)cc1	3	-18%	0	2	-32*	-4
O=C(CSc1cn(CCNC(=O)c2c(F)cccc2F)c2ccccc12)Nc1ccc2c(c1)OCCO2	-11	-14%	-2	1	-1	-3
O=C(NCc1cccs1)C1CC(c2ccc(Cl)cc2)=NO1 (centres undefined)	-1	-8%	-2	8	-33*	-6

Compound activity: PubChem, National Center for Advancing Translational Sciences (NCATS)
